Bioassay records from PubChem.
Rows were chosen to be rich in hits. Some 5.7% of all compounds tested hit in one or more screens of this group.
KB-3-1 tox = kills parental KB-3-1 adenocarcinoma cells; Potency, µM (titrated, usually from 46.1 µM), most hits filed as cytotoxic; KB-3-1 viability, CellTiter-Glo ATP luminescence, 72 h; AID 1347075; hit rate 1.4% among 400,000; further: nearly all actives have a fitted effect of over 60% in size
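Parental KB-3-1 adenocarcinoma cells in phenol-red-free DMEM with 10% FBS were pin-treated with compounds at several concentrations, incubated 72 h at 37 °C, and viability read by CellTiter-Glo luminescence; concentration-effect curves were fitted after normalization.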
HT1080NT lethal = kills 2HG-producing HT-1080-NT fibrosarcoma cells | hit rate 1.6% among 360,000 | HT-1080-NT fibrosarcoma viability, CellTiter-Glo ATP luminescence, 48 h | AID 686970 | Potency, µM (series often up to 46.1 µM), most hits filed as cytotoxic;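 further: NT is the 2HG producing partner of a matched IDH1 knockdown line; nearly all actives have a fitted effect of over 55% in size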
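750 cells/well, RPMI + 5% FBS; 2 h settle, compound pin-transfer, 48 h at 37 degrees C. CellTiter-Glo 10 min RT, luminescence. Normalized to DMSO and media-only wells.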
KB-V1 cytotox = KB-V1 MDR subline cytotoxicity | AID 1347076 | KB-V1 MDR cells viability, CellTiter-Glo, 72 h | hit rate 3.4% among 400,000 | Potency, µM (series often up to 46.1 µM), hits mostly cytotoxic; further: nearly all actives have a fitted effect of over 60% in size
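KB-V1, DMEM (no phenol red) + 10% FBS; cpd pin-transferred, titration series; 72 h, 37 degrees C; CellTiter-Glo, luminescence. Data normalized, curve-fit.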
HT1080 IDH1KD tx = HT-1080 IDH1 knockdown cell toxicity (counter line); HT-1080 IDH1 knockdown viability, ATP luminescence, 48 h; Potency, µM (top dose mostly 46.1 µM), actives largely listed as cytotoxic; hit rate 2% among 360,000
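Assay cells: HT-1080 with IDH1 knockdown, 750 per well, RPMI/5% FBS. Exposure: 48 h at 37 °C following 2 h pre-incubation. Read: CellTiter-Glo luminescence; fitted concentration-response, curve class assigned.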
Hits are given with their value; - = inactive; ? = inconclusive; . = no result shown; [ ] = dose if it differs, or a comment. The call rests on the fitted dose curve; in most records, active means well fitted curve in the direction sought with a large enough effect; inconclusive means small, poorly fitted or top-dose-only effect, or another doubt; inactive means no such curve, though single readings can be large; an effect the other way counts as inactive or inconclusive.

SMILES | KB-3-1 tox | HT1080NT lethal | KB-V1 cytotox | HT1080 IDH1KD tx
Cc1ccc(NC(=O)COC(=O)c2ccc(-n3nc(C)cc3C)cc2)c(F)c1 | - | - | - | -
Cc1cccc(-c2nnn3c2nc(NCCc2ccc(S(N)(=O)=O)cc2)c2cc(Cl)ccc23)c1 | - | . | - | .
COc1ccc(C2=Nn3c(nnc3-c3ccccc3Cl)SC2)cc1OC1CCOC1 (stereo not drawn) | 13µM | . | ? | .
Cc1cc(Nc2ccccc2)c2c([N+](=O)[O-])c(C)cc(C)c2n1 | ? | - | 20.6µM | -
CCCCNC(=O)CCCn1c(=O)c2ccccc2n(Cc2cccc(Cl)c2)c1=O | - | . | - | .
Cc1ccc(C2(CCNS(=O)(=O)c3ccc(C)cc3)CCOC(C(C)C)C2)cc1 (stereo not drawn) | ? | - | 3.66µM | -
COc1ccc(C2C(C(=O)Nc3ccccc3)=C(C)Nc3nc(-c4ccccc4Cl)nn32)cc1OC (stereo not drawn) | - | . | - | .
COc1ccc(S(=O)(=O)N(Cc2ccccc2)c2ccccc2C(=O)O)cc1 | - | - | - | -
O=S(=O)(NCCc1nnc2ccc(SCc3ccccc3Cl)nn12)c1ccccc1 | ? | . | - | .
O=C(c1ccc(S(=O)(=O)c2ccccc2Cl)c([N+](=O)[O-])c1)N1CCN(Cc2ccccc2)CC1 | ? | - | 2.3µM | ?
CC(C1=C(CCN(C)C)Cc2ccccc21)c1ccccn1 (stereo not drawn) | - | - | 16.4µM | -
COc1ccc(Cn2c(=O)oc3ccccc32)cc1OC | ? | - | 21µM | -
COc1ccc(CNC(=O)c2cccc(S(=O)(=O)N3CCCCC3)c2)cc1OC | ? | - | - | -
COc1ccc(OC)c(CNC(=O)c2ccc(NC(=O)c3nsc4ccccc34)cc2)c1 | - | . | - | .
COc1cccc(/C=N/Nc2ccnc(=O)[nH]2)c1O | 4.6µM | ? | ? | ?
COc1ccc(Cc2nnc(SCC(=O)NC(C)c3ccccc3)o2)cc1 (stereo not drawn) | - | - | 21µM | -
Cn1c(=O)c(C(=O)NNC(=O)c2ccc(Br)cc2)c(O)c2ccccc21 | 26µM | 21µM | ? | 15µM
Cc1ccc(-n2nc(C)c3c(C(=O)Nc4ccc(Br)c(C)c4)cc(C)nc32)cc1 | - | . | - | .
O=C(CCc1ccccc1)NC(c1cccs1)c1cc(Cl)c2cccnc2c1O (stereo not drawn) | ? | ? | 2.1µM | ?
Cc1ccc2c(=O)cc(C(=O)Nc3ccc(S(=O)(=O)Nc4onc(C)c4C)cc3)oc2c1C | - | . | - | .
O=C(Nc1ccccc1)C1=C[C@H](c2ccccc2)C[C@H](OCCCCO)O1 | ? | - | ? | -
Cc1cccc(Nc2cc(C)nc3ccccc23)c1 | - | - | - | -
Cc1ccc(-n2ncc(C(=O)NC3CCCCC3)c2C2CCN(C(=O)OC(C)(C)C)CC2)cc1 | - | . | - | .
Cc1ccc(S(=O)(=O)c2nnn3c2nc(N2CCCC(C)C2)c2cc(Cl)ccc23)cc1C (stereo not drawn) | - | . | - | .
Cc1cccc(-n2c3nc(=O)n(C)c(=O)c-3cc3c(Cl)cccc32)c1C | - | . | - | .
SMILES | KB-3-1 tox | HT1080NT lethal | KB-V1 cytotox | HT1080 IDH1KD tx
O=C1CCN2C=Nc3cccc4ccc1c2c34 | ? | - | 12µM | -
CC(C)Oc1ccc(CNC(=O)c2ccc(NC(=O)c3nsc4ccccc34)cc2)cc1 | - | . | - | .
Cc1cc(C(=O)CSc2nnc(N)s2)c(C)n1Cc1cccs1 | ? | - | 23.1µM | -
S=C(NCCCc1cnc[nH]1)NCCCN(Cc1ccc(Cl)cc1)c1ncc(Br)cn1 | - | . | - | .
Cc1cc2c(cc1C)-n1nnnc1C(N(C)CCc1ccccc1)C(=O)N2 (stereo not drawn) | - | - | ? | -
CCN(CC)CCN(C(=O)c1ccc(C(=O)c2ccccc2)cc1)c1nc2cc3c(cc2s1)OCO3 | - | - | - | -
COc1cc(SC#N)ccc1N=Cc1c(C)[nH]n(-c2ccc(C)c(C)c2)c1=O | ? | 21µM | ? | 15µM
CNC(=O)NC(=O)C(C)OC(=O)c1c2c(nc3ccccc13)/C(=C/c1cccs1)CC2 (stereo not drawn) | ? | - | 5.2µM | -
OCCNc1nc2ccccc2nc1NCCO | - | - | - | -
Cc1cccc(NC(=O)CN2CCN(C(=O)c3ccc(OCc4cn5ccccc5n4)cc3)CC2)c1C | - | -[9.24 µM] | - | -
O=C(c1ccccc1)N1CCCc2ccccc21 | - | - | - | -
Cn1c(=O)[nH]c(=O)c2c1nc(SCCO)n2CCCc1ccccc1 | - | - | ? | -
CCOC(=O)N1CCN(c2c(-c3ccccc3)c3cc(Cl)ccc3[nH]c2=O)CC1 | ? | - | 9.2µM | -
